Sampled rows, rich in hits. Any-hit rate of the full collection: about 1.8%.
Cardio protect: myocardial damage modulation in H9c2 cells. H9c2 cardiomyocytes, H2O2 injury protection, ATPLite, 2 h. protection from H2O2 cell death, % at 20 µM. 360,000 tested, 0.63% active;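 active means compounds giving at least 50% protection of heart cells from peroxide-induced death in the single-dose screen, raw or plate-pattern-corrected value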;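 further: 0% = DMSO wells with peroxide and 100% = DMSO wells without peroxide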
GRK2 inh: human GRK2 inhibition via aptamer displacement; P25098; bead flow cytometry, FAM-aptamer displacement from GRK2; inhibition of aptamer binding, % at 10 µM; 330,000 tested, 0.59% active; AID 488847;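 active means inhibition of aptamer binding above 40%, roughly 3 SD of noise, on plates passing a quality check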;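 further: median bead fluorescence of bound FAM aptamer so fluorescent compounds give negative values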
Target sequence (P25098 whole entry, looked up): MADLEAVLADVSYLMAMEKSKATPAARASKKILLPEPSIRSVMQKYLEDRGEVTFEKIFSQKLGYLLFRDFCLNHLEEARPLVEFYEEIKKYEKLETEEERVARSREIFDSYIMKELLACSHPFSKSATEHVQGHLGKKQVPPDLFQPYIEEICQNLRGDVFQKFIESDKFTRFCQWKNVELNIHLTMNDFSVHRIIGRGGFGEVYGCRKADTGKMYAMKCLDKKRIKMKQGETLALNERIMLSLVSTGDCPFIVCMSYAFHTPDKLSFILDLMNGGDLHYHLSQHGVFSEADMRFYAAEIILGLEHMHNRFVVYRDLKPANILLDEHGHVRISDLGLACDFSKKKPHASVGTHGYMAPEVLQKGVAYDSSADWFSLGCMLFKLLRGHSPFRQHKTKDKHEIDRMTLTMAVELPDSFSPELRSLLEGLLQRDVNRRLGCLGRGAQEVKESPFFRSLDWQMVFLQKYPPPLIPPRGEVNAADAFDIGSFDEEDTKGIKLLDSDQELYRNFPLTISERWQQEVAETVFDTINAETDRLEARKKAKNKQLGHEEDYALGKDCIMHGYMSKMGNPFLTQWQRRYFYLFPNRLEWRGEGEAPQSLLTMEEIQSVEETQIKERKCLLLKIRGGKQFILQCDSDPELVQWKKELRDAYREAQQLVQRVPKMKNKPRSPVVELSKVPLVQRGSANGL
Neddyl block: blocks human cullin neddylation; TR-FRET cullin neddylation, biochemical; inhibition, % at 25 µM; 360,000 tested, 0.58% active; in the data active means inhibition above about 36%
HDAC3 inh: inhibitors of human histone deacetylase 3 | O15379 | AID 2718 | recombinant HDAC3, fluorogenic peptide/trypsin coupled, fluorescence | inhibition, % at 8.3 µM | 320,000 tested, 0.15% active; in the data active means inhibition above about 26%, passing the limit was not always enough
GRK2 inh confirm: confirmation of human GRK2 inhibitors displacing RNA aptamer. 2,000 tested, 4% active. shares compounds with GRK2 inh. bead-bound GRK2, FAM-aptamer displacement, flow cytometry. aptamer displacement, % at 10 µM;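 active means aptamer displacement above 40%, near three times the noise of non-fluorescent compounds, on plates passing quality checks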;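 further: negative values mostly reflect intrinsic compound fluorescence rather than true enhancement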
Aptamer quench SP: counter-screen for GRK2 aptamer inhibitors: fluorescent aptamer quenchers. shares compounds with GRK2 inh. 2,000 tested, under 10 active. Carboxyfluorescein RNA aptamer on beads, flow cytometry quenching; active compounds read low. fluorescence response (% of DMSO), % at 10 µM;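 active means compounds that quench the bead-bound fluorescent RNA probe, cutting fluorescence to under half of the solvent control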;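 further: counterscreen run without GRK2 so only probe quenching by compound is measured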
GRK2 confirm 2: confirmation of human GRK2 inhibitors binding RNA aptamer site. inhibition of aptamer binding, % at 10 µM. bead-bound GRK2, FAM-aptamer displacement, flow cytometry. 360 tested, under 10 active. shares compounds with GRK2 inh;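 active means inhibition of aptamer binding above 40%, about triple the noise seen with nonglowing compounds, on plates passing quality control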;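 further: negative values mostly come from compounds that fluoresce themselves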
FAM quench SP: counter-screen for GRK2 binding hits: quenchers of fluorescent RNA aptamer | fluorescence response vs DMSO, % at 10 µM | 360 tested, under 10 active | AID 588494 | carboxyfluorescein RNA aptamer beads, flow cytometry quenching; active compounds read low | shares compounds with GRK2 inh;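 active means response vs DMSO under 50%, meaning signal dropped by over half, treated as fluorescence quencher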;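 further: labelled aptamer on streptavidin beads without GRK2 as a quench counter-screen; 100% = bead fluorescence of DMSO wells and lower means quenching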
* marks the source's active call; other numbers are inactive results; ? = inconclusive; / = no result given.

SMILES	Cardio protect	GRK2 inh	Neddyl block	HDAC3 inh	GRK2 inh confirm	Aptamer quench SP	others
Cc1ccc(NC2CCCN(C(=O)CCC3=NNC(=O)CC3)C2)cc1C (stereo not drawn)	1.2	0.0	10.0	-7.8	/	/
CCCC(=O)Nc1nnc(/C=C/c2ccccc2)s1	-5.1	0.0	/	3.1	/	/
COc1ccc(C(=O)Nc2cccc(C(=O)NCc3ccco3)c2)cc1	-2.9	0.0	8.5	1.1	-1.5	96.0
C[C@H](C(=O)NCc1ccccc1)C(=O)c1ccccc1	0.0	2.0	4.8	9.1	/	/
Cc1onc(-c2ccccc2)c1C(=O)n1cc(Br)cn1	4.9	69.0*	-2.9	?	0.4	97.0
Cc1cc(CNCc2cn(C)nc2-c2ccc(Oc3ccccc3)cc2)on1	-0.3	100.0*	-0.8	3.2	-0.5	101.1
Cc1cc(NC(=O)CSc2ccc3nnc(-c4ccccn4)n3n2)no1	16.8	3.0	41.5*	-3.7	/	/
C=CCn1c(NC(=O)c2ccccc2Cl)c(C#N)c2nc3ccccc3nc21	-10.3	43.0*	/	-9.9	1.2	101.0
Cc1ccc(NC(=O)CC2S/C(=N/N=C3/NC(=O)CS3)NC2=O)cc1 (stereo not drawn)	5.7	91.0*	2.9	-12.0	2.9	99.1
CCc1nnc(NC(=O)CCC(=O)N2CCN(Cc3ccccc3)CC2)s1	15.4	1.0	10.5	-4.2	/	/
CC(C)C[C@H]1CN=C(Nc2ccccc2)N1CCC(C)c1ccccc1 (stereo partly drawn)	-14.7	0.0	-0.4	-2.4	/	/
Cc1cc(OCC(=O)N2CCN(c3cccc(Cl)c3)CC2)c2c(C)c(C)c(=O)oc2c1	-8.7	55.0*	-8.4	-5.9	-16.2	96.8
C[C@H](NC(=O)[C@@H]1CCCN1C(=O)[C@@H]1CCCN1C(=O)OC(C)(C)C)c1ccccc1	/	/	0.2	/	/	/
Cc1cccc(CN2CCN([C@@H]3CS(=O)(=O)N[C@H]3COCc3ccccc3)CC2)c1	3.4	/	-5.6	/	/	/
Cc1sc2c(c1C)C(=O)/C(=C\Nc1ccccn1)S(=O)(=O)N2C	7.8	57.0*	-45.0	-12.7	-2.5	94.3
Cc1cc(C)c(C)c(S(=O)(=O)N2CCN(C(=O)c3cc(S(=O)(=O)N4CCOCC4)ccc3F)CC2)c1C	-2.6	1.0	-25.4	1.0	-0.5	102.1
COC[C@H]1CCCN1[C@@H]1CS(=O)(=O)N[C@H]1COCc1ccccc1	-2.7	/	5.3	/	/	/
CCn1cc(C(=O)N2CCc3ccccc32)c(=O)c2cc(S(=O)(=O)N3CCOCC3)ccc21	0.4	2.0	8.6	-0.4	/	/
Cc1cc(-c2cccnc2)c(C#N)c(SCC#N)n1	-0.5	84.0*	7.2	-3.5	0.8	98.1
COc1ccc(N2CCN(CCCn3c(=S)[nH]c4ccccc4c3=O)CC2)cc1	-2.5	23.0	-0.2	4.5	-1.5	95.0
Cc1onc(-c2c(F)cccc2Cl)c1C(=O)OCC(=O)NC1CC1	-5.3	1.0	5.8	0.7	/	/
c1ccc2nc(N3CCOCC3)cnc2c1	31.4	0.0	-8.5	0.7	/	/

Screening data: PubChem BioAssay, several laboratories
